Data on 39 compounds can be found in ChEMBL document CHEMBL1157539, “Thousands of chemical starting points for antimalarial lead identification” (Nature, 2010).

The structures appear in SMILES notation. Several values for one entry are separate records, joined by “and”; a condition that tells them apart may be missing. Equal entries are not always repeated.

The assay has as its system HepG2. The assay can be described thus: GSK_TCMDC: Percent inhibition of human HepG2 cell line. Test compounds present at 10uM. It is filed as functional.
`Cc1ccc(CC(C)(C)NCC(O)c2cccc(C(F)(F)F)c2)cc1.O=C(O)/C=C/C(=O)O` (centres undefined) returned an Inhibition of 19%.
The figure for `CC[C@H]1CN2CC[C@H]1C[C@H]2[C@H](O)c1cc(-c2cccc(Cl)c2)nc2ccc(OC)cc12.Cl` is 16%; for `CN1C2CCC1c1cc(NC(=O)c3cc(-c4ccc(Cl)cc4)cs3)ccc12.O=C(O)C(F)(F)F` (centres undefined) it is 62%.
Under `Cc1[nH]c2c(C)cc(NS(C)(=O)=O)cc2c1C1CCN(CC2CCN(C(=O)/C=C/c3ccc(Cl)c(Cl)c3)CC2)CC1` stands 33%.
The figure for `CN1CC=C(c2c[nH]c3ccc(OC(=O)c4ccccc4)cc23)C1` is 12%; for `CC(=O)Nc1ccc(CN2CCC(N(C)c3cc(NC(=O)c4cccc(F)c4)ccn3)CC2)cc1.O=C(O)C(F)(F)F` it is 4%; for `Cc1cc(C)c(CC(C)NCC(O)c2cccc(C(F)(F)F)c2)c(C)c1.Cl` (centres undefined) it is 0%.
The compound `CC1=CC(=O)[C@@H](O)[C@]2(C)[C@H]3[C@@]4(O)OC[C@@]35[C@@H](C[C@@H]12)OC(=O)C[C@H]5[C@@H](C)[C@H]4O` [CHAPARRINONE] had an Inhibition of 38%.
The figure for `O=C(Nc1ccccc1C(F)(F)F)NC1CCC(CN2CCC(c3c[nH]c4ccccc34)CC2)CC1` (centres undefined) is 46% and 34%; for `CC[C@H]1CN2CC[C@H]1C[C@H]2[C@H](O)c1cc(-c2ccccc2C)nc2ccc(OC)cc12.Cl` it is 16%; for `CCCCCc1cc(O)c2c(c1)OC(C)(C)CC2C1=CCN(Cc2ccccc2)CC1` (centres undefined) it is 15%.
The figure for `CCCCNC(c1ccc(Cl)cc1)C(O)c1ccc(Cl)cc1.Cl` (centres undefined) is 13%; for `Cl.O=C(/C=C/c1ccc(Cl)c(Cl)c1)NC1C2CCC1CC(CN1CCC(c3c[nH]c4ccccc34)CC1)C2` (centres undefined) it is 31%.
As for `CC(Cc1ccc(SCCSc2ccccc2)cc1)NCC(O)c1cccc(Cl)c1` (centres undefined), the Inhibition is 4%.
Regarding `FC(F)(F)c1cccc(N2CCC(CN3CCC(c4c[nH]c5ccccc45)CC3)CC2)n1.O=C(O)C(F)(F)F`, the Inhibition was 41%.
As for `C=CC12CCN(CC1)C(C(O)c1ccnc3ccc(OC)cc13)C2` (centres undefined), the Inhibition was 0%.
Turning to `C=C[C@H]1CN2CC[C@@H]1C[C@H]2[C@H](O)c1cc(-c2ccc(F)cc2)nc2ccc(OC)cc12.Cl`, the Inhibition is listed as 5%.
The figure for `O=C(CCc1ccc(Cl)cc1Cl)NC1CCC(CN2CCC(c3c[nH]c4ccccc34)CC2)CC1` (centres undefined) is 44% and 33%.
`Cc1ccc(CC(C)NCC(O)c2cccc(Cl)c2)cc1F.Cl` (centres undefined) yielded an Inhibition of 1%.
Under `O=C(/C=C/c1ccc(Cl)c(Cl)c1)NCCCCCN1C2CCC1CC(c1c[nH]c3ccccc13)C2` (centres undefined) stands 54%; under `CCCCCCCc1cc(O)c2c3c(c(=O)oc2c1)CN(C)CC3`, 0%; under `C/C=C1\CN2CC[C@H]1C[C@H]2[C@H](O)c1ccnc2ccc(O)cc12`, 0%.
Under `CCCCCc1cc(O)c2c(c1)OC(C)(C)CC2C1=CCN(Cc2cnc3ccccc3c2)CC1.Cl.O` (centres undefined) stands 27%.
`COC(C(=O)OCCC1CCCN1C)(c1ccccc1)c1ccccc1` (centres undefined) had an Inhibition of 6%.
Under `Br.Cc1ccccc1C1=CCN(CCCN2c3ccccc3Sc3ccc(Cl)cc32)CC1` stands 14%.
The figure for `Cc1ccc(/C=C/C(=O)NC2CCC(CN3CCC(c4c[nH]c5ccccc45)CC3)CC2)cc1C` (centres undefined) is 23% and 38%.
`CC[C@H]1CN2CC[C@H]1C[C@H]2[C@H](O)c1cc(-c2cccc(C)c2)nc2ccc(OC)cc12.Cl`: the Inhibition is 15%.
Compound `Cc1[nH]c2cc(F)ccc2c1C1=CCN(CCCCC2(C)C(=O)Nc3ccccc32)CC1` (centres undefined) registered an Inhibition of 13%.
The figure for `CC[C@@]1(O)C(=O)OCc2c1cc1n(c2=O)Cc2c-1nc1cc3c(cc1c2CN1CCOCC1)OCO3.O=C(O)C(F)(F)F` is 81%.
Under `O=C(NC1CCN(CC2(c3ccc(Cl)cc3)CCC2)CC1)c1cscn1` stands 0%; under `Cl.OC(CNC1CCCCCCC1)c1ccc(Cl)c(Cl)c1` (centres undefined), 17%; under `O=C(C=Cc1cccc(Cl)c1Cl)NC1CCC(CN2CCC(c3c[nH]c4ccccc34)CC2)CC1` (centres undefined), 40% and 33%.
Under `CC[C@H]1CN2CC[C@H]1C[C@H]2[C@H](O)c1cc(-c2cccc(F)c2)nc2ccc(OC)cc12.Cl` stands 34%; under `Cn1c(C2CC3CCC(C2)N3CC2CCC(NC(=O)/C=C/c3ccc(Cl)c(Cl)c3)CC2)nc2ccccc21` (centres undefined), 50%.
Regarding `CC(C)CNCc1cccc(-c2cccc(CN(C(=O)NC3CCCCC3)C3CCN(Cc4ccccc4)CC3)c2)c1.O=C(O)C(F)(F)F`, the Inhibition is given as 32%.
The figure for `Cc1cc2ccc(CNCCc3ccccc3Br)cc2nc1N.Cl` is 0%.
Under `CN1CCC(COC(=O)C(O)(c2ccccc2)c2ccccc2)C1` (centres undefined) [TRICLAZATE] stands 0%; under `COc1cccc(/C=C/C(=O)NC2CCC(CN3CCC(c4c[nH]c5ccccc45)CC3)CC2)c1` (centres undefined), 30% and 19%.
The figure for `COc1ccc2[nH]cc(C3=CCN(CC4CC4C(=O)c4ccccc4)CC3)c2n1` (centres undefined) is 22%.
